# FMDV antiviral: Primary qHTS Assay for Foot and Mouth Disease Virus Antivirals against NCGC Sytravon and CBC Compound Libraries: Firefly Luciferase Signal | FMDV antiviral cell assay, firefly luciferase signal | Potency, µM (top dose mostly 57.5 µM), hits mostly inhibitors | hit rate 0.23% among 120,000; further: nearly all actives have a fitted effect of over 60% in size
# FMDV RLuc: Primary qHTS Assay for Foot and Mouth Disease Virus Antivirals against NCGC Sytravon and CBC Compound Libraries: Renilla Luciferase Signal | AID 1745857, 2022 | hit rate 0.32% among 120,000 | Potency, µM (highest dose often 57.5 µM), usual class: inhibitors | FMDV replicon cells, Renilla luciferase signal; further: nearly all actives have a fitted effect of over 55% in size
# Hits are given with their value; 0 = inactive; ? = inconclusive; ! = not active in a repeat; [ ] = dose if it differs, or a comment. This is a sample that favours compounds with a hit; in the whole collection about 0.4% have one here. The call rests on the fitted dose curve.
SMILES,FMDV antiviral,FMDV RLuc
COc1cc(/C=C(/C#N)C(=O)c2ccccc2)cc(Cl)c1OC(C)C,0,0
CN(Cc1ccccc1)Cc1nc2c(c(=O)n(C)c(=O)n2C)n1CCc1ccccc1,0,0
COc1ccc(C)cc1NC(=O)c1cccc(-n2cccc2)c1,0,0
Cc1cccc(-n2nnnc2C2(N3CCCC3)CCCC2)c1,0,0
Cc1cc(C(O)(C(F)(F)F)C(F)(F)F)cc(C)c1OC(=O)c1ccccc1F,0,0
O=[N+]([O-])c1ccccc1/C=N/Nc1ccc(S(=O)(=O)Nc2ccc(Cl)cc2)cc1[N+](=O)[O-],0,0
O=C(Nc1ccc(SCc2cccnc2)cc1)c1ccc2c(c1)OCCCO2,?,18µM
Cn1c(=O)c2c(nc(NCCO)n2Cc2cccc(Br)c2)n(C)c1=O,?,13µM
CCc1ccc(-c2nc(CSCC(=O)NCCCOC)c(C)o2)cc1,25µM,0
CCCCN=C(N)N=C(N)N,0[11.5 µM],0
Cc1c2c(=O)n(-c3ccc(Cl)cc3)[nH]c2cc(=O)n1Cc1ccc(Cl)cc1,0,0
O=[N+]([O-])c1ccc(NC(c2ccccc2)c2ccccn2)c2ccncc12 (stereo not drawn),0,0
COc1cccc(NC(=O)C(C)Nc2ccc3oc(C)nc3c2)c1 (stereo not drawn),0,0
Cc1cc(C(=O)OC(C)C(=O)C23CC4CC(CC(C4)C2)C3)c(C)o1 (stereo not drawn),0,0
N#C/C(=C\c1cccc(OC(=O)c2ccccc2Cl)c1)C(=O)Nc1cccc(C(F)(F)F)c1,0,0
CC1=C(C#N)C(c2ccccc2C)C(C#N)=C(C)N1,0,0
CCCn1c(CN(C)Cc2ccccc2)nc2c1c(=O)n(C)c(=O)n2C,35.5µM,?
COc1cc(C(=O)N2CCC(c3nc4ccccc4s3)CC2)cc(OC)c1OC,?,0
CCNc1nc(-c2ccc(S(=O)(=O)N3CCCC3)cc2)cs1,0,?
Cc1ccc(CNc2c(C)c(C)nc3nncn23)cc1,2.2µM,2µM
Cn1c(-c2ccccc2)c(C(=O)COC(=O)COc2cccc3c2OC(C)(C)C3)c2ccccc21,0,0
COc1cc(C(=O)Nc2ccccc2-c2nc(-c3ccc(C)cc3)no2)cc(OC)c1OC,0,35µM
Cn1nc(C(=O)N2CCSCC2)c2ccccc2c1=O,0,0
COc1ccc(-c2ccc(CCC(=O)NC3CCCCC3)o2)cc1,0,0
CC(C)n1ncc2cc(NC(=O)c3cc(S(=O)(=O)N4CCCCC4)ccc3N3CCCC3)cnc21,0,0
SMILES,FMDV antiviral,FMDV RLuc
CC1(C)CC(=O)C2=C(C1)C(c1ccco1)Nc1ccc3ccccc3c12 (stereo not drawn),0,0
CCN(Cc1cccs1)C(=O)CCl,0,0
CC1=C(C#N)C(c2cc(Br)ccc2OC(F)F)C(C#N)=C(C)N1,?,28µM
COc1ccc(C(=O)Nc2ccc3oc(-c4ccncc4)nc3c2)cc1OC,0,0
CCNC(=O)N1CCN(CCCC(c2ccc(F)cc2)c2ccc(F)cc2)CC1,0[11.5 µM],?
COc1cccc(NC(=O)CN(C)S(=O)(=O)c2ccc3nc(C)sc3c2)c1,0,0
CCOc1ccccc1NC(=O)c1ccc(C)c(S(=O)(=O)Nc2cccc(C)c2C)c1,0,0
CCCn1c(-c2ccc(F)cc2)nc2c1c(=O)[nH]c(=O)n2Cc1ccccc1,0,0
Cc1cc2ccccc2n1-c1ccc(C(=O)N2CCC(C(=O)NCc3ccc(Cl)cc3)CC2)s1,25µM,?
O=C(Nc1ccccc1Oc1ccccc1)c1cccc(CN2CCCC2=O)c1,0,0
COCCOC(=O)/C(C#N)=C\c1cc(Cl)c(O)c(OC)c1,0,0[1.06 µM]
CCCC1N=C2c3ccccc3N=C(SCC(=O)Nc3cc(OC)cc(OC)c3)N2C1=O (stereo not drawn),0,0
Cc1ccc2c(c1)c(/C=C/c1cc[n+](C)cc1)c(C)n2C,?,8.9µM
Cc1nc(-c2ccc(CCNC(=O)c3nccnc3N)s2)cs1,0,?
COC(=O)c1[nH]c2ccccc2c1NC(=O)CCC1CCCC1,0,0
O=C(Nc1nc(-c2ccc(Cl)cc2)cs1)c1ccc(CN2CCOCC2)cc1,14µM,?
O=C(CN1C(=O)NC2(CCCC2)C1=O)Nc1cc(Cl)cc2cccnc12,0,0
Cc1nc2cc(-c3cccc(F)c3)nn2c(C)c1CCC(=O)Nc1ccc(F)c(Cl)c1,2.2µM,0
FC(F)(F)c1cccc(N/N=C/c2ccc(Br)cc2)c1,0,0
O=C(Nc1nc(-c2cc3ccccc3oc2=O)cs1)c1ccc(Cl)cc1,0,0
COc1ccc(N2CCN(C(=O)CCc3c(C)nc4cc(-c5cccc(F)c5)nn4c3C)CC2)cc1,25µM,0
CCOCCCNc1ncnc2onc(C)c12,0,0
Cc1ccc(C2=NC(C(F)(F)F)(C(F)(F)F)c3c(n(-c4ccccc4)c(=O)[nH]c3=O)N2)cc1,0,0
CCOc1cc(C2CC(=O)N3CN(c4ccccc4)CSC3=C2C#N)cc(Br)c1O (stereo not drawn),0,0
Cc1ccc(Cl)cc1-n1ncc2c(NC3CCCCCC3)ncnc21,?,25µM!
SMILES,FMDV antiviral,FMDV RLuc
O=[N+]([O-])c1ccccc1/C=N/Nc1ccc(S(=O)(=O)Nc2cccc(Cl)c2)cc1[N+](=O)[O-],11µM,0
COc1ccccc1NC(=O)c1ccc(-c2nc(COc3ccc(C)cc3)c(C)o2)cc1,?,25µM
CCN(CC)C(=S)Sc1ccc([N+](=O)[O-])cc1,2µM,0
O=C(Nc1nc(C23CC4CC(CC(C4)C2)C3)cs1)c1ccc(=O)[nH]c1,0,0
CCOc1ccc(Nc2nc(N3CCOCC3)c3cnn(C)c3n2)cc1,0,0
COc1ccc(CNC(=O)c2nccnc2N)cc1OC,0,0
COc1ccc(NC(=O)C(C)Oc2cc(C)cc(C)c2)c2cccnc12 (stereo not drawn),?,28.2µM
O=C(Cn1cnc2sccc2c1=O)N1N=C(c2ccc(Cl)cc2)CC1c1ccco1 (stereo not drawn),0,0
Cc1ccc2oc(C(=O)Nc3cccc(C(=O)NC4CC4)c3)cc(=O)c2c1,0,0
CCOCCCNC(=O)CSCc1nc(-c2ccc(C)cc2)oc1C,0,0
Cc1cccc(NC(=S)NC2CCCC(C)C2C)c1 (stereo not drawn),?,0
Cc1nc(-c2nc3ccccc3s2)cs1,0,0
COc1ccccc1OC(C)C(=O)Nc1ccc(OC)c2ncccc12 (stereo not drawn),0,0
CCOc1ccc2c(c1)cc(C(=O)Nc1ccccc1OC)n2C,0,0
CCc1c(C)nc2nncn2c1NCc1ccc(Cl)cc1,0,?
CC(C)c1ccc(CN(C(=O)Cc2n[nH]c(=O)c3ccccc23)C2CC2)cc1,0,0
O=C(Nc1ccc(Br)cc1)c1cccc(S(=O)(=O)N2CCc3ccccc32)c1,32µM,4µM
O=C(c1ccnc(Cl)c1)N1CCC(c2nc3cc(C(F)(F)F)ccc3s2)CC1,11µM,?
COc1ccc(CNC(=O)c2nccnc2N)cc1,0,0
C=CCNCc1ccc(-c2ccc(C(=O)OC)cc2)o1,0,0
O=C(CSc1ccc2ccccc2n1)Nc1ccc2c(c1)CCC2,0,0
Cn1c(=O)c2c(nc(NCc3ccco3)n2Cc2ccccc2)n(C)c1=O,16µM,?

# Screening data as filed in PubChem BioAssay.
